Measured values taken from PubChem BioAssay (NCATS).
Records with an inconclusive call do not appear. Active and inactive are the calls of the source. Unless noted, the call rests on the fitted dose curve; in most records, active means well fitted curve in the direction sought with a large enough effect; inconclusive means small, poorly fitted or top-dose-only effect, or another doubt; inactive means no such curve, though single readings can be large; an effect the other way counts as inactive or inconclusive.

Key:
[1] = tested on: Zika virus NS2B-NS3 protease (linked construct); test: Primary screen NINDS Rhodamine qHTS for Zika virus inhibitors (AID 1347160)
Procedure, shortened: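 Kinetic fluorescence (Ex 480 nm, Em 540 nm) over 15 min with 1.5 microM Rhodamine110 peptide and 25 nM linked protease.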

[2] = OV-KATE Cancer Cell Toxicity qHTS against the NCATS CANVASS Library (AID 1347345)
Procedure, shortened: (§1)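 ATP content after 72 h treatment, detected by CellTiter-Glo luminescence (15min room-temperature development), reflects cell viability. Wells contained 1000 cells and received compounds at 11 concentrations.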

[3] = HPAF-II Cancer Cell Toxicity qHTS against the NCATS CANVASS Library (AID 1347346)
Procedure, shortened: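 HPAF-II cells at 1000 cells/well were treated with an 11-point concentration series for 72 hours at 37 degrees C. Viability read by CellTiter-Glo luminescence.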

[4] = OV-SAHO Cancer Cell Toxicity qHTS against the NCATS CANVASS Library (AID 1347348)
Procedure, shortened: as §1

[5] = Panc-1005 Cancer Cell Toxicity qHTS against the NCATS CANVASS Library (AID 1347349)
Procedure, shortened: as §1

[6] = SW1088 Cancer Cell Toxicity qHTS against the NCATS CANVASS Library (AID 1347350)
Procedure, shortened: as §1

[7] = COV-362 Cancer Cell Toxicity qHTS against the NCATS CANVASS Library (AID 1347352)
Procedure, shortened: (§2)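 Cells at 1000/well were given compound 4 h after plating in an 11-point series. Viability was read by CellTiter-Glo luminescence after 72 h at 37 degrees C.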

[8] = A2780 Cisplatin Sensitive Ovarian Cancer Cell Toxicity qHTS against the NCATS CANVASS Library (AID 1347353)
Procedure, shortened: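 A2780 cells, 750/well, settled 4 h at 37 °C, then treated with an 11-point compound series for 72 h. Viability was read as ATPLite luminescence after 10 min at room temperature, with bortezomib as control.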

[9] = UWB1.289-WTBRCA1 Cancer Cell Toxicity qHTS against the NCATS CANVASS Library (AID 1347354)
Procedure, shortened: as §2

[10] = HPAF-II 24hr Apoptosis Induction qHTS against the NCATS CANVASS Library (AID 1347356)
Procedure, shortened: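 HPAF-II cells (500/well) exposed to compounds in 11-point series for 24 h at 37 degrees C; caspase-3/7 activity read by Caspase-Glo luminescence after 15 min at room temperature. Doxorubicin titration as control.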

[11] = HEK293 18hr Apoptosis Induction qHTS against the NCATS CANVASS Library (AID 1347357)
Procedure, shortened: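 Natural products applied to HEK293 for 18 hr; Caspase-Glo 3/7 readout.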

[12] = HEK293 24hr Apoptosis Induction qHTS against the NCATS CANVASS Library (AID 1347359)
Procedure, shortened: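 Caspase-3/7 activation measured as luminescence from the DEVD-based Caspase-Glo reagent, 15 min at room temperature, following 24-hour compound treatment of HEK293 cells.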

[13] = tested on: NAD(P)H diaphorase (Clostridium kluyveri); test: Diaphorse counterscreen qHTS: Assay Interference Panel against the NCATS CANVASS Library (AID 1347362)
Procedure, shortened: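 Counterscreen for coupling-enzyme interference: resorufin fluorescence from resazurin/NADH turnover, read after 5 min at room temperature. Compounds were tested over an 11-point series after 15 min dark preincubation with diaphorase in PBS-Tween.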

[14] = target: Luciferin 4-monooxygenase (Photinus pyralis) (UniProt P08659); test: Firefly luciferase counterscreen qHTS: Assay Interference Panel against the NCATS CANVASS Library (AID 1347363)
Luciferin 4-monooxygenase (Photinus pyralis), sequence (P08659 whole entry, looked up): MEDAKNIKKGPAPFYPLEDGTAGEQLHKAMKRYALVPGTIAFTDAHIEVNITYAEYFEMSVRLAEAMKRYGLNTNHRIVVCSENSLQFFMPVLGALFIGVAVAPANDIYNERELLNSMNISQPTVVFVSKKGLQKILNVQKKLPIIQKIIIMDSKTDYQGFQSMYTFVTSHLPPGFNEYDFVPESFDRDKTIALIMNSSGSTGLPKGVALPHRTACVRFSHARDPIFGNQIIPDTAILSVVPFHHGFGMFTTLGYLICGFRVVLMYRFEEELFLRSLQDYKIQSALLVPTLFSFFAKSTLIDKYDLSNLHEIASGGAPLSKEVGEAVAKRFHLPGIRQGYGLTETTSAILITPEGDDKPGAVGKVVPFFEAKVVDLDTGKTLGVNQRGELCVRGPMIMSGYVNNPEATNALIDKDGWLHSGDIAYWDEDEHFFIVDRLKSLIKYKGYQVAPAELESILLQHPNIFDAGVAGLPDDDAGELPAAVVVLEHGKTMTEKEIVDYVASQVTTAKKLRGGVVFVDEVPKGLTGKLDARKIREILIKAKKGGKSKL
Procedure, shortened: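 Luminescence inhibition readout: compounds (11-point qHTS) sat 15 min at room temperature with substrate mix (0.013 mM luciferin and ATP), then firefly luciferase was added and signal read 5 min later.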

[15] = SDT Cancer Cell Toxicity qHTS against the NCATS CANVASS Library (AID 1347365)
Procedure, shortened: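 SDT dog glioma cells (500/well) exposed to an 11-point compound series for 72 hr at 37C, 5% CO2. Cytotoxicity read as ATP content by CellTiterGlo luminescence; bortezomib titration as control.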

[16] = KB-3-1 Cancer Cell Toxicity qHTS against the NCATS CANVASS Library (AID 1347366)
Procedure, shortened: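 Cytotoxicity toward KB-3-1 cells (500/well, DMEM + 10% FBS) was scored by CellTiter-Glo luminescence following 72 hr exposure at 37C, with bortezomib titrated as control.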

[17] = G06 Cancer Cell Toxicity qHTS against the NCATS CANVASS Library (AID 1347368)
Procedure, shortened: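 G06 dog glioma cells, 500 per well, exposed 72 hr at 37C, 5% CO2 to compounds in an 11-point series. Cytotoxicity read as ATP content by CellTiterGlo luminescence.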

[18] = MCF7 Cancer Cell Toxicity qHTS against the NCATS CANVASS Library (AID 1347369)
Procedure, shortened: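 This 72 hr qHTS scored MCF7 viability by CellTiterGlo luminescence, with 500 cells/well; bortezomib titration ran as control.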

[19] = qHTS for ATAD5 Antagonist screened against the NCATS CANVASS Library (AID 1347370)
Procedure, shortened: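 HEK293T cells with stably integrated ATAD5-luciferase reporter, 2000/well, 5 h attachment; compounds plus 10 µM 5-fluorouridine, 16 h at 37 °C. Luciferase luminescence read, with CellTiter-Fluor viability read first.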

[20] = J3T Cancer Cell Toxicity qHTS against the NCATS CANVASS Library (AID 1347371)
Procedure, shortened: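 J3T dog glioma cells, 500 per well, treated 72 h at 37C with compounds (11-point qHTS); viability from ATP content by CellTiterGlo luminescence; bortezomib titration as control.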

[21] = target: Nuclear receptor subfamily 1 group I member 3 (Homo sapiens) (UniProt Q14994); test: qHTS for Constitutive Androstane Receptor (CAR) Antagonist screened against the NCATS CANVASS Library (AID 1347372)
Nuclear receptor subfamily 1 group I member 3 (Homo sapiens), sequence (Q14994 whole entry, looked up): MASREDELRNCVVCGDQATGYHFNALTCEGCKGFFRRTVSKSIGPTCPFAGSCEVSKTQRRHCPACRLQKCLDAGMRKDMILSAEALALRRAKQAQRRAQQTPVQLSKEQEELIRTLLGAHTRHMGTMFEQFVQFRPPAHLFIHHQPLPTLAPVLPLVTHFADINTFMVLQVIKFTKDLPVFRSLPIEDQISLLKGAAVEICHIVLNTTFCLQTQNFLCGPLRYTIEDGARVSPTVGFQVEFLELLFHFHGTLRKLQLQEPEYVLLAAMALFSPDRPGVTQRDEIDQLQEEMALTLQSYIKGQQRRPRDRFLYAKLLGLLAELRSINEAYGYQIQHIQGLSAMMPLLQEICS
Procedure, shortened: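 HepG2-CYP2B6-hCAR double-stable cells plated, 4hr attach; cpd pin-transferred; CITCO 50 nM final; 24hr 37C/5% CO2; CellTiter-Fluor 1hr (fluorescence), then ONE-Glo luminescence.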

[22] = target: Nuclear receptor subfamily 1 group I member 3 (Homo sapiens) (UniProt Q14994); test: qHTS for Constitutive Androstane Receptor (CAR) Agonist screened against the NCATS CANVASS Library (AID 1347373)
Procedure, shortened: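 HepG2 cells stably carrying hCAR and a CYP2B6-2.2kb luciferase reporter, treated 24hr at 37C with compounds plus 1.5uM PK11195; activation by ONE-Glo luminescence, viability by CellTiter-Fluor.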

[23] = qHTS for Inflammasome Signaling Inhibitors: IL-1-beta AlphaLISA screen against the NCATS CANVASS Library (AID 1347379)
Procedure, shortened: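 THP-1 cells pretreated 1 hr with compound (up to 57.5 uM final), then stimulated with LPS (250 ng/mL final) and ATP (1.25 mM final). Secreted IL-1B measured by AlphaLISA after 16 hr; glyburide as positive control.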

[24] = Inflammasome Signaling qHTS Counterscreen: IL-1-beta AlphaLISA counterscreen against the NCATS CANVASS Library (AID 1347381)
Procedure, shortened: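 Cell-free interference check: compounds added to medium spiked with 4 pg purified IL-1β. Anti-IL-1β acceptor beads (6 ug/mL) with 0.6 nM biotinylated antibody added for 1 h at RT, then streptavidin donor beads (24 ug/mL) for 30 min in the dark. AlphaLISA read at 680/615 nm.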

[25] = Cytotoxicity qHTS for assessment of Hepg2 cells membrane integrity screened against the NCATS CANVASS Library (AID 1347387)
Procedure, shortened: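 HepG2 cells (2000/well) attached overnight, then exposed 5 hr at 37C to compounds in an 11-point series (0.59 nM - 46 uM final). LDH release from damaged membranes read fluorometrically (CytoTox-ONE; 560/590 nm) after 10 min at room temperature.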

[26] = qHTS for Activators of p53 Stress Response Pathway screened against the NCATS CANVASS Library (AID 1347388)
Procedure, shortened: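 Beta-lactamase reporter driven by p53 response elements in HCT-116 cells, read as the 460 nm/530 nm emission ratio after CCF4 loading, following 16 h of exposure to an 11-point series. Cell viability was measured in the same wells by CellTiter-Glo luminescence.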

[27] = qHTS assay for small molecule disruptors of mitochondrial membrane potential screened against the NCATS CANVASS Library (AID 1347389)
Procedure, shortened: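 HepG2 cells (2,000/well) plated overnight, then exposed to compounds in 11-point qHTS series for 1 h at 37C before 30 min Mito-MPS dye; depolarization read as fall in red aggregate (590 nm) to green monomer (535 nm) fluorescence.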

[28] = Secretion counterscreen for inhibitors of the SERCaMP assay screened against the NCATS CANVASS Library (AID 1347390)
Procedure, shortened: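 Natural products are titrated in an 11-point series up to 77 uM onto SH-SY5Y-GLuc STOP cells for 20 h. Secreted reporter activity is measured as coelenterazine-driven luminescence, with Brefeldin A on each plate.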

[29] = qHTS for activators of dead-cell proteases activity screened against the NCATS CANVASS Library (AID 1347392)
Procedure, shortened: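 Compounds are pin-transferred onto attached HepG2 cells, giving 11 final concentrations. After 5 h at 37C, AAF-aminoluciferin reagent is added and luminescence is recorded at room temperature.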

[30] = qHTS for inhibitors of Wild type Zika virus screened against the NCATS CANVASS Library (AID 1347396)
Procedure, shortened: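 Protection against wild-type Zika cytopathic effect is measured in African green monkey Vero 766 cells exposed to an 11-point compound series. Surviving cells are quantified by CellTiter Glo luminescence after 72 h.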

[31] = qHTS for inhibitors of Rabies Virus screened against the NCATS CANVASS Library (AID 1347402; calls by dose curve)

Measured: Potency

CC=C1CN(C=O)[C@H]2C[C@@H]1[C@@H](C(=O)OC)[C@@]13CCOC21Nc1ccccc13 (stereo partly specified)
active: [1] 44 µM
inactive: [2] | [3] | [4] | [5] | [6] | [7] | [8] | [9] | [10] | [11] | [12] | [13] | [14] | [15] | [16] | [17] | [18] | [19] | [20] | [21] | [22] | [23] | [24] | [25] | [26] | [27] | [28] | [29] | [30] | [31]
